Laboratory results reported in PubChem BioAssay AID588520 (NMMLSC, 2011).
In all, about 1,700 compounds went through this assay and about 65 (4%) were called active. Rule as the data show it: active = Nile Red retention ratio vs DMSO above about 190%; inactive = the rest. The list is a sample of the results.

system: Candida albicans drug resistance protein 2 (Cdr2) efflux pump, expressed in S. cerevisiae; test: inhibitors of Candida albicans Cdr2 efflux pump, confirmation, S. cerevisiae AD/CaCDR2, flow cytometry, cherry pick 1, singleplex (AID 588520); conditions: at 10 µM, hits give high values;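 also: higher ratio means more blocking of Cdr2 efflux of the dye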

Nile Red retention ratio vs DMSO, active:
Cc1c(CCOC(=O)CC23CC4CC(CC(C)(C4)C2)C3)sc[n+]1Cc1ccc([N+](=O)[O-])cc1 821%

Nile Red retention ratio vs DMSO, inactive:
CCOC(=O)c1c(NC(=S)NC(=O)c2ccco2)sc2c1CCCC2 95.4%
COc1ccccc1CSc1ncc(-c2ccc([N+](=O)[O-])cc2)[nH]1 87.5%
O=C(Cc1ccccc1)NCC1OCCc2ccccc21 (stereo not given) 117%
COc1cccc(NC(=O)CN(C)C(=O)/C=C/c2cc(OC)ccc2OC)c1 97.5%
C=CCC[C@@H](Cc1ccc(F)cc1)C(=O)OC[C@H](Cc1c[nH]c2ccccc12)NC(=O)[C@@H](CC=C)CC(=O)N(CCO)Cc1ccccc1 123%
O=C(Cn1c(COc2ccccc2)nc2ccccc21)Nc1cc(Cl)c(Cl)cc1Cl 110%
O=C(NCc1ccccc1)C(=O)NCC1OCCN1S(=O)(=O)c1ccc(Br)cc1 (stereo not given) 84.8%
COc1ccc(S(=O)(=O)N2CCOC2CNC(=O)C(=O)NCc2ccc(F)cc2)cc1 (stereo not given) 114%
COc1ccc(C(=O)C2CCCN(Cc3cccn3-c3ccccn3)C2)c(C)c1 (stereo not given) 98.5%
O=C(CCCCCn1c(=O)[nH]c2ccccc2c1=O)NCCc1c[nH]c2ccccc12 96.3%
CCOc1ccc(C2/C(=C(/O)c3ccc4c(c3)CC(C)O4)C(=O)C(=O)N2CCCn2ccnc2)cc1 (stereo not given) 94.1%
Cc1nn(C)cc1C(=O)Nc1ccccc1Br 104%
Cc1ccc2c(c1)NC(=O)[C@@]1(C)[C@@H](c3ccccc3)[C@H]3COc4ccc(Cl)cc4[C@@H]3N1C2=O 102%
CCc1ccc(NC(=O)Cn2ncn3c(cc4ccccc43)c2=O)cc1 101%
CCCCOc1ccc(C(=O)NCC(=O)OCC(=O)c2c(N)n(C)c(=O)n(C)c2=O)cc1 103%
NNC(=O)COc1ccc(C2SCCS2)cc1 98.5%
CSCCC(NS(=O)(=O)c1ccc(C)cc1)C(=O)N1CCCC1 (stereo not given) 89.3%
CCCCCCCCCCCCCCCC(=O)OC/C=C(C)/C=C/C=C(C)/C=C/C1=C(C)CCCC1(C)C 123%
O=C(CNC(=O)c1ccc(-c2ccccc2)cc1)OCc1ccc(Cl)cc1 120%
O=C(OCc1ccc(-c2ccccc2)cc1)c1cccc(O)c1 108%
CC(/C=N/NC(=O)c1cc(-c2ccc3ccccc3c2)n[nH]1)=C\c1ccco1 95.4%
Cc1nn(C)cc1N1C(=O)c2cccc3c(N)ccc(c23)C1=O 106%
Cc1oc2cc3oc(=O)ccc3cc2c1C 107%
Cc1ccc2[nH]c3c(=O)n(CC(=O)NCCc4ccc(Cl)cc4)ncc3c2c1 137%
